Assay results from PubChem BioAssay (NCI).
Compounds without any hit were thinned out: in the full panel of roughly 79,000, 15% have a hit. Calls of active or inactive are those of the source. Cut-off read from the data, not from the text of the source: active = growth inhibition above about 70%; inactive = the rest.

How the values were obtained:
[1] = NCI Yeast Anticancer Drug Screen. Data for the rad52 strain (AID 147);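 note: 0% = growth of vehicle-treated control cultures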; details: S. cerevisiae rad52 mutant growth inhibition, hits give high values
Procedure, shortened: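 Screen used a yeast mutant impaired in DNA repair. After compound exposure, growth was measured. Values reflect inhibition compared with vehicle-treated cells.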

[2] = NCI Yeast Anticancer Drug Screen. Data for the wt1 strain (AID 149);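 note: 0% = growth of vehicle-treated wt1 cultures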; details: S. cerevisiae wt1 strain (SPY 50644) growth inhibition, hits give high values
Procedure, shortened: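 wt1 strain grown with compound or vehicle; inhibition taken from the growth difference.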

[3] = NCI Yeast Anticancer Drug Screen. Data for the rad50EPP+ strain (AID 151);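 note: 0% = growth of vehicle-treated control cultures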; details: S. cerevisiae rad50 mutant strain, hits give high values
Procedure, shortened: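 Exposing the rad50EPP+ strain to each compound, growth was compared with vehicle-only cultures to give inhibition.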

[4] = NCI Yeast Anticancer Drug Screen. Data for the mgt1 strain (AID 153); details: S. cerevisiae mgt1 mutant growth inhibition, hits give high values
Procedure, shortened: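 Genetically defined yeast (mgt1) treated with compound; inhibition of growth expressed against vehicle-treated controls.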

[5] = NCI Yeast Anticancer Drug Screen. Data for the rad50 strain (AID 155);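 note: 0% = growth of vehicle-only cultures of the same strain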; details: S. cerevisiae rad50 strain growth inhibition, hits give high values
Procedure, shortened: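 DNA repair mutant yeast, compound exposure, growth read-out; inhibition is taken relative to vehicle.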

[6] = NCI Yeast Anticancer Drug Screen. Data for the mec2-1 strain (AID 157); details: S. cerevisiae mec2-1 strain, hits give high values
Procedure, shortened: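 Readout is yeast growth inhibition, normalised to vehicle-treated controls, in the mec2-1 strain exposed to compound.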

[7] = NCI Yeast Anticancer Drug Screen. Data for the rad14 strain (AID 159);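 note: 0% = growth of vehicle-treated control cultures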; details: S. cerevisiae rad14 strain growth inhibition, hits give high values
Procedure, shortened: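 DNA repair-defective yeast, compound-exposed; % growth inhibition derived by comparison with vehicle-treated controls.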

[8] = NCI Yeast Anticancer Drug Screen. Data for the sgs1 mgt1 strain (AID 161);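 note: 0% = growth of cultures given vehicle only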; details: S. cerevisiae sgs1 mgt1 strain, hits give high values
Procedure, shortened: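 This yeast growth screen uses a strain with defined DNA-repair lesions; compound-treated growth is compared with vehicle-treated growth.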

[9] = NCI Yeast Anticancer Drug Screen. Data for the CLN2oe strain (AID 163);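 note: 0% = growth of vehicle-only control cultures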; details: S. cerevisiae CLN2oe strain, hits give high values
Procedure, shortened: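 Values reflect how much compound exposure reduced yeast growth, referenced to vehicle-exposed cells. Assay organism is a strain with a defined genetic change affecting cell-cycle control.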

[10] = NCI Yeast Anticancer Drug Screen. Data for the cln2 rad14 strain (AID 165);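 note: 0% = growth equal to vehicle treated cultures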; details: S. cerevisiae cln2 rad14 strain, hits give high values
Procedure, shortened: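 Relative to vehicle controls, growth inhibition of compound-treated cln2 rad14 yeast was recorded.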

[11] = NCI Yeast Anticancer Drug Screen. Data for the bub3 strain (AID 167); details: S. cerevisiae bub3 mutant strain, hits give high values
Procedure, shortened: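 In this screen, a yeast mutant lacking normal mitotic checkpoint function is challenged with compound. Relative growth versus vehicle gives the inhibition value.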

[12] = NCI Yeast Anticancer Drug Screen. Data for the wt2 strain (AID 169);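 note: 0% = growth of vehicle-treated yeast cultures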; details: S. cerevisiae wt2 strain growth inhibition, hits give high values
Procedure, shortened: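 Values express reduction in yeast growth under compound treatment, referenced to vehicle-treated cells.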

[13] = NCI Yeast Anticancer Drug Screen. Data for the mlh1 strain (AID 171);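 note: 0% = growth of vehicle-treated control cultures of the same strain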; details: S. cerevisiae mlh1 strain growth inhibition, hits give high values
Procedure, shortened: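 Steps: expose the defined-mutant yeast strain to compound; expose a parallel culture to vehicle; measure growth; express compound effect as inhibition relative to the vehicle culture.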

[14] = NCI Yeast Anticancer Drug Screen. Data for the sgs1 strain (AID 173);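 note: 0% = growth of vehicle-only control cultures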; details: S. cerevisiae sgs1 mutant, hits give high values
Procedure, shortened: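 Treat defined-mutant yeast with compound; measure growth; calculate inhibition relative to vehicle-treated cells.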

[15] = NCI Yeast Anticancer Drug Screen. Data for the mlh1 rad18 strain (AID 175); details: S. cerevisiae mlh1 rad18 strain growth inhibition, hits give high values
Procedure, shortened: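 Test agents were incubated with a yeast strain of defined genotype (DNA damage repair defect). Inhibition of growth was derived by comparison with vehicle-exposed cultures.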

[16] = NCI Yeast Anticancer Drug Screen. Data for the rad18 strain (AID 177); details: S. cerevisiae rad18 mutant growth inhibition, hits give high values
Procedure, shortened: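 A genetically defined yeast mutant impaired in DNA damage repair was treated with test compounds, then its growth was measured against cultures receiving vehicle alone.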

[17] = at 5.0 µM (retest, dose inferred, filed as 0.5)
[18] = at 50.0 µM (retest, dose inferred, filed as 5.0)

Measured: growth inhibition

O=CNc1ccc2c(c1)C(=O)c1ccccc1-2
active: [1]; at 33.0 µM 94% | [1]; at 100.0 µM 97% | [2]; at 100.0 µM 85% | [3]; at 33.0 µM 86% | [3]; at 100.0 µM 95% | [4]; at 100.0 µM 97% | [5]; at 33.0 µM 93% | [5]; [18] 75% | [5]; at 50.0 µM 94.2% | [5]; at 100.0 µM 96% | [6]; at 100.0 µM 95% | [7]; at 100.0 µM 96% | [9]; at 100.0 µM 75% | [11]; at 100.0 µM 87% | [12]; at 100.0 µM 96% | [13]; at 33.0 µM 72% | [13]; at 100.0 µM 97% | [14]; at 100.0 µM 94% | [16]; at 100.0 µM 94%
inactive: [1]; at 1.2 µM 8% | [1]; at 3.7 µM 15% | [1]; at 11.0 µM 40% | [2]; at 1.2 µM -2% | [2]; at 3.7 µM -1% | [2]; at 11.0 µM 8% | [2]; at 33.0 µM 27% | [3]; at 1.2 µM 5% | [3]; at 3.7 µM 12% | [3]; at 11.0 µM 26% | [4]; at 1.2 µM 4% | [4]; at 3.7 µM 5% | [4]; at 11.0 µM 9% | [4]; at 33.0 µM 47% | [5]; at 1.2 µM 13% | [5]; at 3.7 µM 22% | [5]; [17] 7% | [5]; at 11.0 µM 37% | [6]; at 1.2 µM 3% | [6]; at 3.7 µM 4% | [6]; [17] 6% | [6]; at 11.0 µM 3% | [6]; at 33.0 µM 36% | [6]; [18] 37% | [6]; at 50.0 µM 37.7% | [7]; at 1.2 µM 5% | [7]; at 3.7 µM 9% | [7]; at 11.0 µM 14% | [7]; at 33.0 µM 46% | [8]; [17] 5% | [8]; [18] 55% | [8]; at 50.0 µM 19.3% | [9]; at 1.2 µM 10% | [9]; at 3.7 µM 10% | [9]; at 11.0 µM 18% | [9]; at 33.0 µM 37% | [10]; [17] -15% | [10]; [18] -5% | [10]; at 50.0 µM 26.8% | [11]; at 1.2 µM 9% | [11]; at 3.7 µM 0% | [11]; [17] -6% | [11]; at 11.0 µM 16% | [11]; at 33.0 µM 61% | [11]; [18] 66% | [11]; at 50.0 µM 62.9% | [12]; at 1.2 µM -2% | [12]; at 3.7 µM 0% | [12]; at 11.0 µM 8% | [12]; at 33.0 µM 48% | [13]; at 1.2 µM 3% | [13]; at 3.7 µM 10% | [13]; at 11.0 µM 16% | [14]; at 1.2 µM -2% | [14]; at 3.7 µM 0% | [14]; at 11.0 µM 6% | [14]; at 33.0 µM 52% | [15]; [17] 4% | [15]; [18] 61% | [15]; at 50.0 µM 69.5% | [16]; at 1.2 µM 2% | [16]; at 3.7 µM 3% | [16]; at 11.0 µM 7% | [16]; at 33.0 µM 52%

C=C1CC(Cn2cc(Br)c(=O)[nH]c2=O)(c2ccc(-c3ccccc3)cc2)OC1=O (stereo unspecified)
inactive: [1]; at 1.2 µM 2% | [1]; at 3.7 µM 13% | [1]; at 11.0 µM 21% | [1]; at 33.0 µM 41% | [2]; at 1.2 µM 1% | [2]; at 3.7 µM 6% | [2]; at 11.0 µM 15% | [2]; at 33.0 µM 26% | [3]; at 1.2 µM -4% | [3]; at 3.7 µM -5% | [3]; at 11.0 µM 3% | [3]; at 33.0 µM 9% | [3]; at 100.0 µM 16% | [4]; at 1.2 µM 0% | [4]; at 3.7 µM 9% | [4]; at 11.0 µM 29% | [4]; at 33.0 µM 55% | [5]; at 1.2 µM 3% | [5]; at 3.7 µM 7% | [5]; [17] 8% | [5]; at 11.0 µM 17% | [5]; at 33.0 µM 36% | [6]; at 1.2 µM 5% | [6]; at 3.7 µM 15% | [6]; [17] 21% | [6]; at 11.0 µM 40% | [6]; at 33.0 µM 57% | [7]; at 1.2 µM 5% | [7]; at 3.7 µM 15% | [7]; at 11.0 µM 27% | [7]; at 33.0 µM 41% | [8]; [17] 30% | [9]; at 1.2 µM -2% | [9]; at 3.7 µM -5% | [9]; at 11.0 µM 10% | [9]; at 33.0 µM 21% | [10]; [17] 23% | [11]; at 1.2 µM -1% | [11]; at 3.7 µM 1% | [11]; [17] 10% | [11]; at 11.0 µM 25% | [11]; at 33.0 µM 53% | [12]; at 1.2 µM 2% | [12]; at 3.7 µM 10% | [12]; at 11.0 µM 16% | [12]; at 33.0 µM 29% | [13]; at 1.2 µM 2% | [13]; at 3.7 µM 10% | [13]; at 11.0 µM 28% | [13]; at 33.0 µM 41% | [14]; at 1.2 µM 8% | [14]; at 3.7 µM 26% | [14]; at 11.0 µM 37% | [14]; at 33.0 µM 57% | [15]; [17] 68% | [16]; at 1.2 µM 4% | [16]; at 3.7 µM 10% | [16]; at 11.0 µM 10% | [16]; at 33.0 µM 43%
active: [1]; at 100.0 µM 93% | [2]; at 100.0 µM 83% | [4]; at 100.0 µM 94% | [5]; [18] 98% | [5]; at 50.0 µM 98.3% | [5]; at 100.0 µM 92% | [6]; [18] 98% | [6]; at 50.0 µM 98.4% | [6]; at 100.0 µM 93% | [7]; at 100.0 µM 96% | [8]; [18] 87% | [8]; at 50.0 µM 97.3% | [9]; at 100.0 µM 96% | [10]; [18] 99% | [10]; at 50.0 µM 97.8% | [11]; [18] 99% | [11]; at 50.0 µM 98.2% | [11]; at 100.0 µM 92% | [12]; at 100.0 µM 92% | [13]; at 100.0 µM 94% | [14]; at 100.0 µM 93% | [15]; [18] 99% | [15]; at 50.0 µM 97.2% | [16]; at 100.0 µM 95%
